# From PubChem BioAssay (EPA / NIEHS)
# Where “and” joins values, the source holds several entries; their conditions need not be identical. Equal values may be shown once. Inconclusive results are not listed. Calls of active or inactive are those of the source. Rule for the calls: active = hit-call score of the fitted dose curve at least 0.9, where 1 is the maximum; inconclusive = response in the unintended direction; inactive = score below 0.9.
# Experiments:
# [1] = biological target: Luciferin 4-monooxygenase (Photinus pyralis) (UniProt P08659); test: CCTE_Simmons_QuantiLum_inhib_2: CCTE's Firefly Luciferase Inhibition Assay, Simmons Lab (AID 2283767);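 for AC50: potency for inhibitors that lower luciferase luminescence relative to DMSO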
# Sequence of Luciferin 4-monooxygenase (Photinus pyralis) (P08659 whole entry, looked up): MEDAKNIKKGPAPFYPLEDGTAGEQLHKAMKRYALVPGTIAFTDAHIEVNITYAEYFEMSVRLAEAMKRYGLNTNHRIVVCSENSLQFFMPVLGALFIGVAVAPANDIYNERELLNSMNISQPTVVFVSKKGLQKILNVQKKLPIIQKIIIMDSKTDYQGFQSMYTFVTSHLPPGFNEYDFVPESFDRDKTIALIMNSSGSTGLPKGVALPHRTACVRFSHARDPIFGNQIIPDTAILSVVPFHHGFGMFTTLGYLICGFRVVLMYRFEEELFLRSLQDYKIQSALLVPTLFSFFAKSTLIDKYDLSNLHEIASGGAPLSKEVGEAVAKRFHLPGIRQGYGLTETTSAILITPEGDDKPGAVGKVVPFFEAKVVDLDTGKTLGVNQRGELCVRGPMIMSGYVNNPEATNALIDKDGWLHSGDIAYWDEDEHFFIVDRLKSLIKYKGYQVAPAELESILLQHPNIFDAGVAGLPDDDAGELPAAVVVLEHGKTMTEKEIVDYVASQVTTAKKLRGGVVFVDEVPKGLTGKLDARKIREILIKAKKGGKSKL
# In short: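 Cell-free recombinant firefly luciferase (5 ng/well) in 200mM potassium phosphate with 1 mg/ml BSA, 30 min at 37C with 8 concentrations from 5 nM to 87.5 uM [final], 0.5% DMSO. Luminescence read after D-luciferin (150uM)/dATP (147uM) reagent injection, pH 7.8; triplicates.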
# [2] = ArunA_Migration_hNP: ArunA Biomedical's Oris Neuroprogenitor (hNP) Cell Migration Assay (AID 2283754)
# Experimental: ArunA_Migration_hNP is a cell-based, single-readout assay that uses human H9-derived neuroprogenitor stem cells (hNP1). Measurements were taken 72 hours after chemical dosing in a 96-well plate.ArunA_Migration_hNP is an assay component measured from the ArunA_Migration_hNP assay. It is designed to make measurements of cell migration, a form of distribution reporter, as detected with fluorescence intensity signals by HCS Fluorescent Imaging technology. Data from the assay component ArunA_Migration_hNP was analyzed at the endpoint, ArunA_Migration_hNP, in the positive analysis fitting direction relative to DMSO as the negative control and baseline of activity. Using a type of distribution reporter, loss-of-signal activity can be used to understand the cell migration. To generalize the intended target to other relatable targets, this assay endpoint is annotated to the neurodevelopment intended target family, where the subfamily is migration.
# To assess the hNP and hNC migration and cell titer endpoints, 60,000 cells per well were plated onto Matrigel in basal growth medium with LIF and bFGF in a 96-well plate format. Plates were incubated for 16 h at 37C followed by a 72 h exposure to chemical in the test medium. For the migration endpoints, cells were seeded and incubated in presence of 'seeding stoppers' to prevent cell migration and growth into the detection zone. At the beginning of chemical exposure, stoppers were removed, and growth medium was replaced with test medium. In the case of the stopper control wells, stoppers remained in place following replacement of growth medium with test medium. Following 72 -h exposure to the test medium, cells were stained at 37C for 30-60 min with calcein-AM. Cell viability in the detection zone was quantitated using a Flexstation3 microplate reader (ex494 nm/em 517 nm). Corresponding cell titer endpoints were assessed for the hNP and hNC cells using the Promega CellTiter Aqueous One Solution Cell Proliferation Assay (Cat no. G3581; CellTiter 96). Finally, to gain insight into the mechanisms by which cells migrate into the detection zone, Ki-67 expression was quantified for 10 additional chemicals in the hNP and hNC systems. Additionally, cytochalasin D was used as a positive control to inhibit cell migration. Supplementing the AB2 Basal Medium: 1. Decontaminate the external surfaces of all supplement vials and the medium bottle with ethanol or isopropanol. 2. Aseptically open each supplement vial and add the amount indicated below to the basal medium with a pipette. To make 100 ml of complete medium: AB2 Neural Medium 96 mL, ANS Supplement 2 mL, bFGF (50 ug/mL) 40 uL, LIF (10 ug/mL) 100 uL, L-Glutamine (200 mM) 1 mL, Penicillin (5,000 U/mL)/ Streptomycin (5,000 ug/mL) 1 mL. 3. Supplemented medium should be stored at 2-8C, protected from light. The complete medium should be given a 2 week expiration date. Dispense the complete medium into aliquots to avoid repeated heating prior to each use.Plate Coating Protocol for hNP1 Neural Progenitor Expansion: To coat dishes perform the following steps: 1. Thaw BD Matrigel at 2-8C overnight. Matrix will gel rapidly at 22C to 35C. Keep Matrigel on ice and use pre-cooled pipettes, plates and tubes when preparing. Gelled Matrigel may be re-liquified if placed at 2-8C on ice for 24 to 48 hours. 2. Handle using aseptic technique in a laminar flow hood. 3. Once BD Matrigel Matrix is thawed, swirl vial to be sure that material is evenly dispersed. 4. […]
# [3] = ArunA_Migration_hNC: ArunA Biomedical's Oris Neural Crest (hNC) Cell Migration Assay (AID 2283755)
# In short: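 Human H9-derived neural crest stem cells, 60,000/well on Matrigel, 16 h at 37C, then 72 h chemical exposure after seeding-stopper removal. Migration into detection zone read as calcein-AM fluorescence (ex494/em517), relative to DMSO.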
# [4] = ArunA_NOG_NucleusCount: ArunA Biomedical's Neurite Outgrowth (NOG) Assay for Nucleus Count (AID 2283756)
# Experimental: ArunA_NOG (Neurite Outgrowth) is a cell-based, image-based assay that uses human H9-derived embryonic differentiated neurons (hNN). Measurements were taken 48 hours after chemical dosing in a 96-well plate.ArunA_NOG_NucleusCount is an assay component measured from the ArunA_NOG assay. It is designed to make measurements of viability related to the number of neurons, using a form of viability reporter, as detected with fluorescence intensity signals by HCS Fluorescent Imaging technology. Data from the assay component ArunA_NOG_NucleusCount was analyzed at the endpoint, ArunA_NOG_NucleusCount, in the positive analysis fitting direction relative to DMSO as the negative control and baseline of activity. Using a type of viability reporter, loss-of-signal activity can be used to understand viability. To generalize the intended target to other relatable targets, this assay endpoint is annotated to the neurodevelopment intended target family, where the subfamily is neurite outgrowth.
# Chemical treatment: Differentiated hNN cells were seeded and immediately exposed to test medium for 48 h. Following chemical exposure, cell bodies were stained with Hoechst 33,258 to quantitate viable neuron count and neurites were labeled with bIII-tubulin/DyLight1 488. High content imaging assessed the neurite outgrowth endpoints: neurite total length per neuron (um), neurite count per neuron, and branch points per neurite using the methods described in (Harrill et al 2010). Measurements of hN2 morphology: (Beta)III-Tubulin stained cell cultures were allowed to warm to room temperature. Plates were then loaded into a Cellomics ArrayScan VTI HCS reader high-content imaging system (ThermoFisher Scientific, Waltham, MA) for automated image acquisition and morphometric analyses. This system consists of an epifluorescent microscope with an EXFO X-cite 120 metal-halide arc lamp, motorized imaging objectives, stage and excitation/emission filter wheel and a 12-bit high-resolution CCD camera connected to a Dell Intel Xenon computer terminal with 2 GHz processor. Image acquisition and storage was performed using the vHCS Scan software package, version 6.6.1.4. Matched fluorescent images of Hoechst-stained nuclei and (beta)III-tubulin/DyLight 488 immunolabeled cells were acquired using 365/515 (channel 1) and 475/515 (channel 2) nm excitation/emission filter couplings, respectively, with a 20x objective (Zeiss, Inc., Thornwood, NY). Fixed integration times for image acquisition in each channel were determined by manual sampling of control-treated wells across multiple plates. A matching pseudocolored composite image of Hoechst-stained nuclei (blue) and (beta)III-tubulin/DyLight 488 labeled cell bodies and neurites (green). The Neural Profiling BioApplication performs automated image analysis in a sequential manner as follows. Briefly, nuclei were identified in channel 1 as bright objects on a dark background. Nuclei with size and intensity values outside of the ranges determined a priori for viable cells were identified in the channel 1 image and rejected from further analyses. Spatial coordinates from the channel 1 image were then superimposed on the matching channel 2 image. Cell body masks in channel 2 were then cast based on positional data from channel 1 nuclei and a set of user-defined geometric and signal intensity-based parameters. […] Neurites emerging from the selected cell bodies were then individually traced and measured. […]
# [5] = tested on: zebrafish Androgen Receptor (AR), gene 100005148; test: ATG_zfAR_XSP1: Attagene TRANS-FACTORIAL Multi-Species (XSP1) HepG2 Assay for zebrafish Androgen Receptor (AR) (AID 2283771)
# In short: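 HepG2 cells were transiently transfected with a zebrafish AR-GAL4 reporter system and partially stimulated with 3 nM 6-alpha-fluorotestosterone. Reporter mRNA was measured after 24 h dosing by RT-PCR with capillary electrophoresis, and gain-of-signal was fitted relative to DMSO.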
# [6] = biological target: zebrafish Estrogen Receptor (ESR1), esr1 (gene 259252) (UniProt P57717); test: ATG_zfER1_XSP1: Attagene TRANS-FACTORIAL Multi-Species (XSP1) HepG2 Assay for zebrafish Estrogen Receptor (ESR1) (AID 2283772)
# Sequence of zebrafish Estrogen Receptor (ESR1), esr1 (gene 259252) (P57717 whole entry, looked up, the tested form may be a part): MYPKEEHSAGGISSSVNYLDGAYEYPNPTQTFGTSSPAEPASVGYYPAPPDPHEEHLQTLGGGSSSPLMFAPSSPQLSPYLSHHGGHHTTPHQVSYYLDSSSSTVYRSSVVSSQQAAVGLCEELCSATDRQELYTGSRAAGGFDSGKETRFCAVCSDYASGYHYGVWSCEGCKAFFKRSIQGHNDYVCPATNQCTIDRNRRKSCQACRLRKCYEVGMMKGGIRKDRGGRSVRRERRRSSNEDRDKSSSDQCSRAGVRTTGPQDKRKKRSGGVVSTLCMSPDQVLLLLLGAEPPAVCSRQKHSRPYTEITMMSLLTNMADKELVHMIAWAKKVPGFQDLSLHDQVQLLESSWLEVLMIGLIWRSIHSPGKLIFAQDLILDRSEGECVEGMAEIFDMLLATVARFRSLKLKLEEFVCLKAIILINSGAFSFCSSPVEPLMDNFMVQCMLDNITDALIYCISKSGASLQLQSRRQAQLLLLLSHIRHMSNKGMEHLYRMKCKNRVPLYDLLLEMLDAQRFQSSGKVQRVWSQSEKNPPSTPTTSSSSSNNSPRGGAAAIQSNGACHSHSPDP
# In short: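 Reporter mRNA induction, gauged via RT-PCR/capillary electrophoresis fluorescence relative to DMSO controls, in HepG2 cells transiently carrying GAL4-UAS reporter units; 24 h dosing.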
# [7] = ArunA_CellTiter_hNP: Viability Assessment in the ArunA Biomedical's Oris Neural Crest (hNC) Cell Migration Assay (AID 2283753)
# In short: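 H9-derived hNP1 neuroprogenitors, 60,000/well on Matrigel, cultured 16 h, then 72 h chemical exposure in test medium. Cell titer via CellTiter Aqueous One; positive-direction fit vs DMSO.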
# [8] = ArunA_NOG_NeuriteLength: ArunA Biomedical's Neurite Outgrowth (NOG) Assay for Neurite Length (AID 2283757)
# In short: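 Differentiated human H9-derived neurons were exposed for 48 h from seeding, then stained with Hoechst and βIII-tubulin. Automated high-content imaging gave total neurite length per valid neuron, counting processes >10 um. Loss of signal was scored versus DMSO.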
# [9] = ArunA_NOG_NeuritesPerNeuron: ArunA Biomedical's Neurite Outgrowth (NOG) Assay for Neurites Per Neuron (AID 2283758)
# In short: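 Differentiated human H9-derived neurons exposed to chemicals for 48 h from seeding, then stained with Hoechst and βIII-tubulin/DyLight 488. Automated imaging counted neurites (processes >10 um) per valid neuron; loss of signal versus DMSO scored.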
# [10] = ArunA_NOG_BranchPointsPerNeurite: ArunA Biomedical's Neurite Outgrowth (NOG) Assay for Branch Points Per Neurite (AID 2283759)
# In short: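 Automated image analysis traced neurites (processes >10 um) from valid cell bodies after Hoechst and βIII-tubulin staining. hNN cells from H9 embryonic stem cells, 48 h exposure. Fitted bidirectionally against DMSO.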
compound,measurement,setting,value
Cc1cc(SC2=C(O)C[C@@](CCc3ccc(N)cc3)(C(C)C)OC2=O)c(C(C)(C)C)cc1CO,outcome,[1],inactive
O=C1O[C@H]([C@H](O)CO)C(O)=C1O,outcome,[1],inactive
CC(C)NCC(O)c1ccc(O)c(O)c1 (stereo unspecified),outcome,[1],inactive
CCCCCCCCCCCCCCOS(=O)(=O)O,outcome,[1],inactive
Nc1nc(=S)c2[nH]cnc2[nH]1,AC50,[1],11.2 µM (active)
Oc1ccc(O)cc1,outcome,[1],inactive
O=Cc1ccccc1C=O,AC50,[1],53.8 µM (active)
O=C1OC(c2ccc(O)cc2)(c2ccc(O)cc2)c2ccccc21,AC50,[2],26.9 µM (active)
same,AC50,[3],15.9 µM (active)
same,outcome,[4],inactive
same,outcome,[1],inactive
Cc1occc(=O)c1O,outcome,[1],inactive
CCN(CC)CCOc1ccc(C(=C(Cl)c2ccccc2)c2ccccc2)cc1,outcome,[5],inactive
same,outcome,[6],inactive
S=c1[nH]c2ccccc2s1,outcome,[1],inactive
Cc1cc(Cc2ccc(N)c(C)c2)ccc1N,outcome,[1],inactive
Cc1ccc(C(C)(C)C)c(O)c1,outcome,[1],inactive
Nc1nc(Cl)nc2c1ncn2[C@H]1C[C@H](O)[C@@H](CO)O1,AC50,[7],0.345 µM (active)
same,AC50,[2],289 nM (active) and 52.1 nM (active)
same,AC50,[3],120 nM (active) and 32 nM (active)
same,AC50,[4],1.81 µM (active)
same,AC50,[8],1.74 µM (active)
same,AC50,[9],1.58 µM (active)
same,AC50,[10],3.41 µM (active)
CCCCC(CC)COP(=O)(OCC(CC)CCCC)OCC(CC)CCCC (stereo unspecified),outcome,[7],inactive
same,outcome,[2],inactive
same,outcome,[3],inactive
same,outcome,[4],inactive
same,outcome,[8],inactive
same,outcome,[9],inactive
same,outcome,[10],inactive
O=C1c2c(O)cccc2Cc2cccc(O)c21,outcome,[1],inactive
Cc1ccc(-c2cc(C(F)(F)F)nn2-c2ccc(S(N)(=O)=O)cc2)cc1,AC50,[7],76.5 µM (active)
same,AC50,[2],81.9 µM (active)
same,AC50,[3],78.7 µM (active)
same,AC50,[4],7.13 µM (active)
same,AC50,[8],12.9 µM (active)
same,AC50,[9],13.9 µM (active)
C/C=C/c1ccc(OC)cc1,outcome,[1],inactive
Oc1ccccc1O,outcome,[1],inactive
COC(=O)[C@H]1[C@H]2C[C@@H]3c4[nH]c5cc(OC)ccc5c4CCN3C[C@H]2C[C@@H](OC(=O)c2cc(OC)c(OC)c(OC)c2)[C@@H]1OC,AC50,[7],81.8 µM (active)
same,outcome,[2],inactive
same,AC50,[3],50 µM (active)
same,outcome,[4],inactive
same,outcome,[8],inactive
same,outcome,[9],inactive
same,outcome,[10],inactive
same,outcome,[1],inactive
C/C=C/C=C/C(=O)O,outcome,[1],inactive
CC(=O)O[C@]1(C(C)=O)CC[C@H]2[C@@H]3C=C(Cl)C4=CC(=O)[C@@H]5C[C@@H]5[C@]4(C)[C@H]3CC[C@@]21C,AC50,[6],35.6 µM (active)
Cc1c(C)c2c(c(C)c1O)CCC(C)(COc1ccc(CC3SC(=O)NC3=O)cc1)O2 (stereo unspecified),outcome,[1],inactive
